Assay [1] is described as follows: qHTS assay to identify small molecule agonists of the vitamin D receptor (VDR) signaling pathway - cell viability counter screen (AID 743224; active means well fitted curve in the direction sought with a large enough effect in the repeat runs; an effect the other way counts as inactive or inconclusive; further: series mostly up to about 63 µM; nearly all actives have a fitted effect of over 50% in size). In short, it runs like this:
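VDR-bla cell line, quantitative HTS format; 16 h compound incubation (37C, 5% CO2); ATP-based CellTiter-Glo luminescence measured in the reporter assay wells.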
(Quantitative high-throughput screening tests each substance at several concentrations.)

Assay [2] is described as follows: qHTS assay to identify small molecule antagonists of the vitamin D receptor (VDR) signaling pathway - cell viability counter screen (AID 743225; active means well fitted curve in the direction sought with a large enough effect in the repeat runs; an effect the other way counts as inactive or inconclusive; further: nearly all actives have a fitted effect of over 50% in size). In short, it runs like this:
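Cytotoxicity toward the VDR-bla HEK 293T line was scored by ATP-based CellTiter-Glo luminescence, read in the wells already used for the beta-lactamase readout after 16 h compound treatment under 3 nM 1-alpha,25-dihydroxyvitamin D3 stimulation.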

Assay [3] is described as follows: qHTS assay to identify small molecule agonists of the NFkB signaling pathway (AID 1159509; active means well fitted curve in the direction sought with a large enough effect in the signal ratio in the repeat runs, not every such curve was filed as active; the % refers to the signal ratio; further: series mostly up to about 61 µM). In short, it runs like this:
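NFkB-bla ME-180 cells with a beta-lactamase reporter under an NF-kB response element were plated overnight, treated with compounds in DMSO for 5 hr at 37 C, then loaded with FRET substrate for 1.5 hr at room temperature.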

The nature of assay [4]: qHTS assay to identify small molecule agonists of the NFkB signaling pathway - cell viability counter screen (AID 1159515). Further: series mostly up to about 61 µM; nearly all actives have a fitted effect of over 55% in size. The method in brief:
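Viability in NFkB-bla ME-180 cells was measured by CellTiter-Glo luminescence, 30 min room temperature, in wells already treated 5 hr with compounds and read for reporter FRET.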

A short description of assay [5]: qHTS assay to identify small molecule agonists of the endoplasmic reticulum stress response signaling pathway - cell viability counter screen (AID 1159517).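 Further: HeLa cells carrying an ER stress response element beta-lactamase reporter; series mostly up to about 61 µM; nearly all actives have a fitted effect of over 50% in size.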 In short, it runs like this: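 Counter-screen wells were identical to the reporter wells. Cells were plated at 1,500 per well and dosed for 5 hr, then read for luminescence 30 min after CellTiter-Glo addition.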

A short description of assay [6]: qHTS assay to identify small molecule antagonists of the retinoid-related orphan receptor gamma (ROR-gamma) signaling pathway - cell viability counter screen (AID 1159520; active means well fitted curve in the direction sought with a large enough effect in the repeat runs; an effect the other way counts as inactive or inconclusive; further: nearly all actives have a fitted effect of over 50% in size). The method in brief:
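Tet-on ROR gamma CHO cells were given compounds for 2 hr, then doxycycline hyclate at 1 uM final, and incubated 16 hr at 37 C. Viability was measured as ATP content by CellTiter-Glo luminescence.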

The target in assay [7] is Nuclear receptor ROR-gamma (Homo sapiens) (UniProt P51449). Put plainly: qHTS assay to identify small molecule antagonists of the retinoid-related orphan receptor gamma (ROR-gamma) signaling pathway (AID 1159521; active means well fitted curve in the direction sought with a large enough effect in the repeat runs; an effect the other way counts as inactive or inconclusive; further: nearly all actives have a fitted effect of over 50% in size; further: potency means the concentration at half of the fitted maximal effect). In short, it runs like this:
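Readout: ONE-Glo luciferase luminescence, 30 min at room temperature. System: Tet-on RORγ CHO, RORE-LUC. Sequence: compound 2 h, doxycycline 1 uM final, 16 h at 37 C.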

A short description of assay [8]: qHTS assay to identify small molecule agonists of the AP-1 signaling pathway - cell viability counter screen (AID 1159525). Further: nearly all actives have a fitted effect of over 55% in size. The method in brief:
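AP-1-bla ME-180 cells in Opti-MEM with 0.5% dialyzed FBS, compound exposure 5 h at 37 C in 15-point titration. Viability read in the same wells as ATP content by CellTiter-Glo luminescence, normalised to tetra-n-octylammonium bromide and DMSO controls.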

Assay [9] is described as follows: qHTS assay to identify small molecule agonists of the AP-1 signaling pathway (AID 1159526).

SMILES strings stand for the structures. “And” between values parts separate entries of the source, which are not always exact repeats. Identical values can stand only once. Records with an inconclusive call do not appear. The source made the active and inactive calls. Unless noted, the call rests on the fitted dose curve.

In the case of `C[C@H]1C(=O)O[C@@H]2CCN3CC=C(COC(=O)[C@](C)(O)[C@]1(C)O)[C@H]23`, the Potency entry in [1], in assay [7] and in [9] was “inactive” throughout. Besides, the outcome in assay [2], in assay [3], in assay [4], in assay [5], in [6] and in assay [8] was inactive.

Regarding `C[C@]12CC[C@H](O)CC1=CC[C@@H]1[C@@H]2CC[C@]2(C)C(=O)CC[C@@H]12`, the Potency result in [1] and in assay [9] was “inactive” in each case. The outcome in assay [2], in [4], in [5], in assay [6] and in [8] was inactive. Besides, the Potency in assay [7] is 24.4 µM (active) and 24.3 µM (active).

As for `COP(=S)(OC)SCN1C(=O)c2ccccc2C1=O`, the Potency result in [1] and in [9] was “inactive” in each case. For the same compound, the outcome in assay [2], in [3], in [4], in assay [5], in assay [6] and in [8] was inactive.

Consider `CSc1nnc(C(C)(C)C)c(=O)n1N`, for which the Potency result in [1], in assay [7] and in [9] was “inactive” each time. The result in assay [2], in assay [3], in assay [4], in assay [5], in [6] and in assay [8] was inactive.

With `Cl/C=C/Cl`, the Potency entry in assay [1], in assay [7] and in assay [9] was “inactive” in each case. Besides, the result in [2], in assay [3], in [4], in assay [5], in [6] and in assay [8] was inactive.

With `C/C=C/c1ccc2c(c1)OCO2`, the Potency entry in assay [1], in assay [7] and in [9] was “inactive” each time. The result in assay [2], in assay [3], in assay [4], in assay [5], in assay [6] and in [8] was inactive.

As to `CCOc1ccc(N)cc1`, the Potency entry in [1], in [7] and in [9] was “inactive” throughout. The compound was called inactive in assay [2], in assay [3], in assay [4], in assay [5], in assay [6] and in assay [8].

As to `CC12CC1(C)C(=O)N(c1cc(Cl)cc(Cl)c1)C2=O` (configuration not stated), the Potency entry in assay [1], in assay [7] and in assay [9] was “inactive” each time. The result in assay [2], in [3], in [4], in [5], in assay [6] and in assay [8] was inactive.

Take `Cc1cccc(C)c1NC(=O)CN1CCCC1=O`: the Potency result in assay [1], in [7] and in assay [9] was “inactive” each time. Besides, the call in assay [2], in assay [3], in [4], in [5], in [6] and in [8] was inactive.

Regarding `O=C(O)Cc1ccccc1`, the Potency result in assay [1], in [7] and in assay [9] was “inactive” each time. Moreover, the compound was classed as inactive in [2], in assay [3], in assay [4], in [5], in assay [6] and in assay [8].

`Cc1ccccc1N`: the Potency result in assay [1], in assay [7] and in [9] was “inactive” in each case. The result in assay [2], in [3], in [4], in [5], in [6] and in assay [8] was inactive.

For the compound `OC[C@@H](O)[C@H]1O[C@@H]2O[C@H](C(Cl)(Cl)Cl)O[C@@H]2[C@H]1O`, the Potency entry in [1], in [7] and in assay [9] was “inactive” in each case. In addition, the compound was classed as inactive in assay [2], in [3], in [4], in [5], in assay [6] and in assay [8].

For `Cl[C@H]1OCCO[C@@H]1Cl`, the Potency entry in assay [1], in assay [7] and in assay [9] was “inactive” in each case. Further, the compound was classed as inactive in assay [2], in assay [3], in assay [4], in assay [5], in assay [6] and in [8].

Turning to `Cc1cccc(N)c1`, the Potency result in [1], in [7] and in assay [9] was “inactive” each time. Also, the compound was called inactive in [2], in assay [3], in assay [4], in [5], in assay [6] and in assay [8].

In the case of `N#Cc1cccc(C#N)c1`, the Potency result in assay [1], in [7] and in assay [9] was “inactive” throughout. For the same compound, the call in [3], in [4], in [5], in assay [6] and in [8] was inactive.

As to `CC(=O)/C=C/c1ccccc1`, the Potency entry in [1], in assay [7] and in [9] was “inactive” each time. The outcome in assay [2], in assay [3], in assay [4], in assay [5], in assay [6] and in [8] was inactive.

Turning to `Cc1cc(O)ccc1Cl`, the Potency entry in assay [1], in assay [7] and in [9] was “inactive” in each case. For the same compound, the outcome in assay [3], in assay [4], in assay [5], in assay [6] and in [8] was inactive.

On to `O=C(O)CCCc1ccc(N(CCCl)CCCl)cc1`, for which the Potency entry in assay [1] and in assay [9] was “inactive” each time. Also, the compound was classed as inactive in [2], in assay [3], in assay [4], in assay [5] and in assay [8].

`ClC(Cl)c1ccccc1`: the Potency entry in assay [1], in assay [7] and in assay [9] was “inactive” throughout. Besides, the outcome in assay [2], in [3], in assay [4], in [5], in assay [6] and in [8] was inactive.

For the compound `CC(C)(C)C(=O)CCl`, the Potency entry in assay [1], in assay [7] and in assay [9] was “inactive” each time. For the same compound, the result in assay [2], in [3], in assay [4], in assay [5], in assay [6] and in assay [8] was inactive.

As to `CC(C)CCCCCCOC(=O)c1ccccc1C(=O)OCCCCCCC(C)C`, the Potency entry in assay [1] and in assay [9] was “inactive” throughout. Moreover, the call in [3], in assay [4], in assay [5], in assay [6] and in assay [8] was inactive.

For the compound `CCSC(=O)N1CCCCCC1`, the Potency entry in assay [1], in assay [7] and in assay [9] was “inactive” throughout. Also, the call in assay [3], in assay [4], in assay [5], in assay [6] and in assay [8] was inactive.

Take `COC(C)(C)CCCC(C)C/C=C/C(C)=C/C(=O)OC(C)C` (configuration not stated): the Potency entry in assay [1], in [7] and in assay [9] was “inactive” each time. Moreover, the compound was called inactive in assay [2], in assay [3], in [4], in [5], in assay [6] and in [8].

On to `Nc1cc(Cl)cc(Cl)c1`, for which the Potency result in assay [1], in assay [7] and in assay [9] was “inactive” in each case. Moreover, the outcome in [2], in assay [3], in [4], in assay [5], in assay [6] and in assay [8] was inactive.

Values taken from PubChem BioAssay (Tox21).
